Shown are actives, neighbours in structure and some others; about 0.98% of the full set was active somewhere.
eLon inh – E. coli protease La inhibition. P0A9M0. purified E. coli Lon protease, fluorescence polarization. inhibition, % at 7.94 µM. actives 0.42% (n = 360,000); in the data active = inhibition above about 13%, passing the limit was not always enough
RTF Ca sens inh – cardiac RTF calcium desensitization; IANBD-labeled cardiac RTF, Ca2+ fluorescence; inhibition, % at 7.15 µM; actives 0.12% (n = 340,000); AID 493244;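 active = inhibition above the mean inhibition of all tested compounds plus 3 SD, cut at about 17% in these data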;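 also: assay run at fixed EC70 calcium of 1.6 mM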
RTF Ca sens act – cardiac RTF calcium sensitization; IANBD-labeled TnC RTF fluorescence at EC20 calcium; 0% EC20 calcium, 100% full calcium; P19429+P45379; activation, % at 7.2 µM; actives 0.24% (n = 340,000);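 active = activation above the mean over all tested compounds plus 3 SD, cut at about 30% in these data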;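 also: rise in fluorescence read as greater calcium sensitivity of cardiac thin filaments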
Keap1-Nrf2 PPI – disrupts human Keap1 binding to Nrf2 peptide; actives 0.15% (n = 340,000); Q14145; Keap1 Kelch-Nrf2 peptide fluorescence polarization, 1536-well; inhibition, % at 9.4 µM; AID 504523; in the data active = inhibition above about 12%;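 also: human Keap1 Kelch domain with fluorescein labeled Nrf2 9mer peptide probe; higher means more block of Keap1 binding to Nrf2 peptide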
Target sequence (Q14145 whole entry, looked up, the tested form may be a part): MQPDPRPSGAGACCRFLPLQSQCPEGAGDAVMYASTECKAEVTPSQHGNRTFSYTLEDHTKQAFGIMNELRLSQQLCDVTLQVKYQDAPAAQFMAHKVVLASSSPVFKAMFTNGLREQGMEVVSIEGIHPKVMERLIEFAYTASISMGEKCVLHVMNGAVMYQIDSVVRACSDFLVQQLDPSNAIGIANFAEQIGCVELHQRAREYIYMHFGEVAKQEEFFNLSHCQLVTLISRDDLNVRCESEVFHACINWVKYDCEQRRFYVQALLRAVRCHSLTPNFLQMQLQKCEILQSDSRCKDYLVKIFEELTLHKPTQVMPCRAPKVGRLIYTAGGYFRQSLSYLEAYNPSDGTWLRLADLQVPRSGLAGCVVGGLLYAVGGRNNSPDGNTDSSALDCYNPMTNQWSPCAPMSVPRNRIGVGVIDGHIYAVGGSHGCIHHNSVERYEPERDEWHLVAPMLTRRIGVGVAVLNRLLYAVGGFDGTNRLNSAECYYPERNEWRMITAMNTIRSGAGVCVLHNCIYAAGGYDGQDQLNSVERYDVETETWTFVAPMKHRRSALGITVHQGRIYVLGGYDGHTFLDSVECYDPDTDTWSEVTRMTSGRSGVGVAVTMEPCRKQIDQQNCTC
EBV gp42 block – blocks Epstein-Barr virus glycoprotein 42 binding; Q1HVG2; Fluorescence polarization binding assay, mP read-out; inhibition, % (tested at 21.74 µM); actives 0.42% (n = 220,000); AID 1085; in the data active = inhibition above about 50%
C-LANA FP – blocks KSHV LANA C-terminal domain binding to DNA; MBP-C-LANA/FAM-LBS DNA binding, fluorescence polarization; inhibition, % at 9 µM; actives 0.078% (n = 340,000);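 active = highest replicate inhibition at or above 60% at 9 µM, even if other replicates fall short; inactive = all replicates below 60% inhibition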
Keap1 Kelch bind – binds and thermally shifts human Keap1 Kelch domain; shares compounds with Keap1-Nrf2 PPI; Keap1 Kelch thermal shift, delta Tm; hits give high values; max delta Tm, degrees C; actives 8% (n = 400); in the data active = max delta Tm above about 0.48 degrees C
Dye-only ctr – counter-screen for Keap1 thermal shift hits: dye-only artifacts; shares compounds with Keap1-Nrf2 PPI; Sypro Orange dye-only thermal melt, no protein, delta Tm; top dose 26 µM; delta Tm, degrees C (test concentration not listed); 140 tested, under 10 active;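 active = at highest dose tested, delta Tm positive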
Hits are given with their value; – = inactive; · = no result given.

SMILES	eLon inh	RTF Ca sens inh	RTF Ca sens act	Keap1-Nrf2 PPI	EBV gp42 block	C-LANA FP	Keap1 Kelch bind	others
COc1ccc(N/C=C/C(=O)c2ccc(C)cc2)c([N+](=O)[O-])c1	–	–	–	–	·	–	·
O=C(Nc1cccc(S(=O)(=O)N2CCCC2)c1)[C@@H]1O[C@H](CO)[C@@H](O)[C@H]1O	–	·	·	·	·	·	·
O=C(Nc1ccccc1C(=O)N1CCCCCC1)c1ccc(F)cc1	–	–	–	35.1	·	–	–	Dye-only ctr=–
C=CCn1c(=O)/c(=C\c2ccsc2)s/c1=C(/C#N)C(=O)NCCN1CCOCC1	–	–	–	16.1	–	–	–	Dye-only ctr=–
CCn1c(/C=C/N(C(C)=O)c2ccccc2)[n+](CC)c2ccc(Cl)cc21	–	–	–	–	–	–	·
COc1cc(C#Cc2c(C=O)n(C)c3ccccc23)cc(OC)c1	–	–	–	30.2	·	–	–
O=C(CSCC(=O)Nc1ccccc1)N/N=C/c1c(O)ccc2ccccc12	–	–	–	12.4	–	–	–	Dye-only ctr=–
CNC(=S)Nc1cccc(C(=O)OC)c1	–	·	·	40.6	–	·	–	Dye-only ctr=–
COc1ccc(C2C(C(=O)c3cccs3)=C(O)C(=O)N2c2nncs2)cc1 (configuration not stated)	61.6	–	31.7	55.3	132.9	64.4	–
O=C(NCc1ccc(Cl)cc1)c1cc(=O)[nH]c2ccccc12	–	–	–	59.0	·	–	–
COc1cc(Cl)c(C)cc1NCC(=O)Nc1cccc(S(=O)(=O)N2CCCC2)c1	–	–	–	28.0	·	–	–	Dye-only ctr=–
COc1ccc(NC(=O)COC(=O)Cn2cnc3ccccc3c2=O)c(OC)c1	–	–	–	–	·	–	·
Cc1ccc(SCC(=O)NC(=O)c2ccccc2Br)c(C)c1	–	–	–	–	·	–	·
COc1ccc(OC)c(S(=O)(=O)NC(=O)C2(C)CCN2C(=O)C2(c3ccc(Cl)cc3)CC2)c1 (configuration not stated)	–	·	·	·	·	·	·
N/C(=N/OC(=O)c1ccc(Cl)cc1)c1ncc([N+](=O)[O-])s1	–	·	·	22.3	–	–	–	Dye-only ctr=–
CC1(C)CC(=O)C2=C(C1)OC(N)=C(C#N)C2c1ccccc1[N+](=O)[O-] (configuration not stated)	–	–	–	24.8	–	–	–
CN(C)c1ccc(/C=N/NC(=O)CCC(=O)NCc2ccccc2)cc1	–	–	–	53.0	–	–	–
Cc1cccc(C)c1NC(=O)CSc1nnc(-c2ccco2)c(-c2ccco2)n1	86.5	–	–	46.1	–	105.0	–	Dye-only ctr=–
O=C1c2ccccc2C(=O)c2c1ccc(O)c2O	–	–	–	13.0	·	–	–
CC(=O)NC(=S)Nc1ccc(NC(=S)NC(=O)/C=C/c2ccco2)cc1	–	–	–	–	–	–	·
O=C1C(Cl)=C(NS(=O)(=O)c2ccc([N+](=O)[O-])cc2)C(=O)c2ccccc21	–	–	–	19.6	–	–	0.76
CC1CCN(C(=O)Cn2cc(C(F)(F)F)ccc2=O)c2ccccc2S1 (configuration not stated)	–	–	–	49.3	·	–	–
CC(=O)Nc1cc(-c2cccnc2)cn2c(-c3cccc(C(F)(F)F)c3)cnc12	–	·	·	·	·	·	·
COc1ccc(CNC(=O)CCNC(=O)C2CCN(S(=O)(=O)c3ccc(OC)cc3)CC2)cc1	–	·	·	·	·	·	·
CC1CCCN(C(=O)C2CCCN(S(=O)(=O)c3cccc4nsnc34)C2)C1 (configuration not stated)	–	–	–	–	–	–	·
SMILES	eLon inh	RTF Ca sens inh	RTF Ca sens act	Keap1-Nrf2 PPI	EBV gp42 block	C-LANA FP	Keap1 Kelch bind	others
Cc1cc(C)c2c(SC(C)C)nc(N)nc2n1	–	–	47.1	22.8	–	–	–
O=C(CSc1ccc2nnc(-c3cccnc3)n2n1)Nc1ccccc1F	–	·	·	·	·	·	·
COc1ccc(OC)c(-c2cc(C(=O)N/N=C/c3ccc(F)cc3)c3ccccc3n2)c1	–	·	·	·	·	·	·
Cc1ccc(NC(=O)CSc2nnc(COc3ccccc3F)n2N)cc1S(=O)(=O)N1CCOCC1	–	–	–	–	·	–	·
Cc1cc(Br)cn2c(Cc3ccccc3)c(C3CCCCC3)nc12	–	·	·	·	·	·	·
CC(=O)c1ccc(-c2ccc(C(=O)N(C)c3c(N)n(Cc4ccccc4)c(=O)[nH]c3=O)o2)cc1	–	–	–	–	·	–	·
Cc1ccc(OC(=O)N(C)C[C@@H]2OCc3cn(nn3)CCCC(=O)N([C@@H](C)CO)C[C@H]2C)cc1	–	·	·	·	·	·	·
Cc1cccc([C@@H]2[C@@H]3C(=O)N(Cc4ccccc4)C(=O)[C@@H]3[C@]3(Cc4ccccc4)C(=O)N(c4ccc(C(F)(F)F)cc4)C(=O)N23)c1	–	–	–	–	·	–	·
COc1ccc(N2CCN(CC(O)COCCOc3ccc(Br)cc3)CC2)cc1 (configuration not stated)	–	–	–	–	–	–	·
CNS(=O)(=O)c1ccc2c3c(cccc13)C(=O)N2C	–	–	–	32.1	·	–	–
Nc1c(Cl)ncnc1NCc1ccccc1	–	–	–	30.7	·	–	–
O=C(CN1CCN(C(=O)CNC(=O)c2ccc3c(c2)OCO3)CC1)Nc1ccc(F)cc1	–	–	–	61.8	·	·	–
COc1ccc(N(Cc2ccccc2)S(=O)(=O)c2cccc(C(=O)Nc3ncccc3C)c2)cc1	–	–	–	22.2	·	–	–
C=CCn1ccc(=NC=C(C#N)C#N)c2ccccc21	–	–	–	130.4	–	–	–
CCCN(C)C1CN(Cc2cn(Cc3cc(C)cc(C)c3)nn2)S(=O)(=O)C1 (configuration not stated)	–	·	·	·	·	·	·
CCCCNC(=S)Nc1ccc(OC)nc1	–	–	–	12.1	–	–	–
O=[N+]([O-])c1c(NCCCO)cc(Sc2ccc(Cl)cc2)c2nonc12	–	–	–	–	–	–	·
COc1cc(CO)ccc1Oc1nc2ccccc2n2cnnc12	–	–	–	30.8	–	–	–
O=C1c2cccc3c(N4CCCCC4)ccc(c23)C(=O)N1c1ccccc1O	–	–	72.8	15.9	–	–	–
Cn1ccnc1Sc1cc(NCCCO)c([N+](=O)[O-])c2nonc12	–	–	–	13.4	–	–	–
N/C(Cc1cccc2ccccc12)=N\O	–	–	–	16.6	–	·	–	Dye-only ctr=–
C/C(=N/Nc1ccccc1C(=O)O)c1cccs1	–	–	–	73.5	·	·	–	Dye-only ctr=–
CC[C@H](C)[C@H](NC(=O)OCc1ccccc1)C(=O)OCC(=O)N1CCN(c2ccc(F)cc2)CC1	–	–	–	25.9	·	–	–	Dye-only ctr=–
